Values joined by “and” are separate entries in the source; they are usually repeats but may differ in a detail not shown here. Identical values can stand only once. The panel holds about 83,000 compounds, 20% with a hit somewhere; the sample as a whole holds those more often.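 Interpretation: 100, growth as untreated; towards 0, rising growth inhibition; 0, no net growth; 0 to -100, cell death. Compounds scoring below 10 were considered active.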 Active and inactive are the calls of the source.
What was measured:
Experiment in all cases: NCI-60 one-dose screen, 48 h (100 = growth as untreated, 0 = no growth, -100 = all killed)
Details in all cases: 10 µM unless noted
NCI-H23 lung = system: NCI-H23 lung
NCI-H226 lung = system: NCI-H226 lung
NCI-H322M lung = system: NCI-H322M lung
HOP-62 NSCLC = system: HOP-62 NSCLC
NCI-H460 lung = system: NCI-H460 lung
HOP-92 NSCLC = system: HOP-92 NSCLC
NCI-H522 lung = system: NCI-H522 lung
A549/ATCC NSCLC = system: A549/ATCC NSCLC
786-0 renal = system: 786-0 renal
COLO 205 colon = system: COLO 205 colon

Row | Structure (SMILES) | growth (NCI-H23 lung) | growth (NCI-H226 lung) | growth (NCI-H322M lung) | growth (HOP-62 NSCLC) | growth (NCI-H460 lung) | growth (HOP-92 NSCLC) | growth (NCI-H522 lung) | growth (A549/ATCC NSCLC) | growth (786-0 renal) | growth (COLO 205 colon)
1 | COc1cc(C(=O)c2cc(C(C)=O)c3c(C)cccn23)cc(OC)c1OC | 101% (inactive) | 89.9% (inactive) | 98.5% (inactive) | 99.5% (inactive) | 102% (inactive) | 110% (inactive) | 90.2% (inactive) | 104% (inactive) | 91% (inactive) | 110% (inactive)
2 | O=C(CSc1nc2ccccc2c(=O)n1CCc1ccccc1)Nc1ccc(S(=O)(=O)Nc2ccc(Cl)nn2)cc1 | 89.9% (inactive) | 88.1% (inactive) | 92.8% (inactive) | 95.8% (inactive) | 101% (inactive) | 79.7% (inactive) | 87.1% (inactive) | 91.9% (inactive) | 102% (inactive) | 101% (inactive)
3 | CN1CCN(c2ccc(Nc3nc(NCCNC(=O)c4ccc(F)cc4)c4sccc4n3)cc2)CC1 | 74.2% (inactive) | 91.1% (inactive) | 81.7% (inactive) | 99.4% (inactive) | 84.5% (inactive) | 50.1% (inactive) | 68.1% (inactive) | 77.9% (inactive) | 52.3% (inactive) | 44.3% (inactive)
4 | CCCCCCOC(=O)c1cc(-c2ccc(F)cc2)nc2ccccc12 | 90.3% (inactive) | 91.2% (inactive) | 94.9% (inactive) | 94.4% (inactive) | 103% (inactive) | 65.9% (inactive) | 82.8% (inactive) | 101% (inactive) | 107% (inactive) | 107% (inactive)
5 | CS(=O)(=O)c1ccc(/C(=N/N=C(N)N)c2ccc(F)cc2)cc1 | 88.3% (inactive) | 91% (inactive) | 119% (inactive) | 95.7% (inactive) | 92.7% (inactive) | 94.4% (inactive) | 81.2% (inactive) | 80.8% (inactive) | 76.9% (inactive) | 88% (inactive)
6 | CC1(C)C=Cc2cc(/C(N)=N/C(N)=N/c3nc4ccccc4s3)ccc2O1 | 58.3% (inactive) | 5.64% (active) | 93.8% (inactive) | 5.82% (active) | 52.3% (inactive) | 94.2% (inactive) | 91.2% (inactive) | 67% (inactive) | 113% (inactive) | 102% (inactive)
7 | CCc1cc(OC(=O)N2CCC(N3CCCCC3)CC2)ccc1Nc1cc(-c2ccc(-n3cccn3)cc2)[nH]n1 | 80.3% (inactive) | 77.9% (inactive) | 101% (inactive) | 66.3% (inactive) | -15.5% (active) | 103% (inactive) | 96.2% (inactive) | 53.8% (inactive) | 58% (inactive) | 60.1% (inactive)
8 | CCC(=C(c1ccc(OCCN(C)C)cc1)c1ccc(OCCN(C)C)cc1)c1ccc(Cl)cc1 | 21.9% (inactive) | 21.7% (inactive) | 5.04% (active) | -65.7% (active) | -64.8% (active) | -5.13% (active) | -48.3% (active) | -72.3% (active) | -80.7% (active) | -67.3% (active)
9 | COc1ccc(C2CC(c3cccc(OCCCCOc4cccc(C5=NOC(c6ccc(OC)cc6)C5)c4)c3)=NO2)cc1 (stereo not given) | 103% (inactive) | 100% (inactive) | 94.7% (inactive) | 105% (inactive) | 102% (inactive) | 104% (inactive) | 86.4% (inactive) | 88.5% (inactive) | 99.1% (inactive) | 100% (inactive)
10 | CCCCCCCCCC(=O)NC(C)(C)C(=O)N1CCC[C@H]1C(=O)N[C@@H](CC(C)C)C(=O)N[C@@](C)(CC)C(=O)N[C@@H](CCC(N)=O)C(=O)N[C@H](CCC(N)=O)C(=O)NC(C)(C)C(=O)NC(C)(C)C(=O)N[C@@H](CCC(N)=O)C(=O)N[C@H](CC(C)C)C(=O)N[C@H](CO)CC(C)C | -85.9% (active) and -32.1% (active) | -71.3% (active) and -31.6% (active) | -88.1% (active) and 18.4% (inactive) | -70.9% (active) and -64.1% (active) | -83.6% (active) and -71% (active) | -91.1% (active) and -43.9% (active) | -83.3% (active) and -75.7% (active) | -72% (active) and 49.1% (inactive) | -82.1% (active) and -64.3% (active) | -63% (active) and -63.6% (active)
11 | C#CCOc1ccccc1/C=N/Nc1nc(-c2ccc(Cl)cc2)cs1 | 83.3% (inactive) | 82.8% (inactive) | 90.6% (inactive) | 96% (inactive) | 97.7% (inactive) | 88.2% (inactive) | 87.8% (inactive) | 101% (inactive) | 102% (inactive) | 109% (inactive)
12 | N#CC1=C2NCCCNc3oc(nc3C#N)Cc3ccccc3CC(=N1)O2 | 90.7% (inactive) | 92.3% (inactive) | 94.5% (inactive) | 97.8% (inactive) | 96.8% (inactive) | 94.9% (inactive) | 97.1% (inactive) | 98.3% (inactive) | 95% (inactive) | 88.1% (inactive)
13 | CCCCCCNC(=O)Oc1ccc(/C(=C(/C)c2ccc(OC)cc2)c2ccc(OCCN3CCCCCC3)cc2)cc1 | 20.4% (inactive) | 81% (inactive) | 82.1% (inactive) | -9.29% (active) | -67.9% (active) | 63.4% (inactive) | 82.4% (inactive) | 45.7% (inactive) | 24.3% (inactive) | -60.5% (active)
14 | COc1ccc(Cn2cc(C#N)c(N)c2C(C)=O)cc1 | 101% (inactive) | 101% (inactive) | 98.8% (inactive) | 104% (inactive) | 104% (inactive) | 87.5% (inactive) | 102% (inactive) | 110% (inactive) | 111% (inactive) | 111% (inactive)
15 | Cc1ccc2c(n1)C(=O)C(Cl)=C(Nc1ccc(C#N)cc1)C2=O | 92.3% (inactive) | 98.3% (inactive) | 109% (inactive) | 115% (inactive) | 100% (inactive) | 126% (inactive) | 52.4% (inactive) | 106% (inactive) | 80.4% (inactive) | 79.6% (inactive)
16 | Nc1ccc(Nc2ncnc3sc4c(c23)CCN(Cc2ccccc2)C4)cc1 | 102% (inactive) | 91.5% (inactive) | 101% (inactive) | 103% (inactive) | 105% (inactive) | 92.2% (inactive) | 91.3% (inactive) | 100% (inactive) | 105% (inactive) | 115% (inactive)

Reference: PubChem BioAssay (NCI)
